The campaign covered roughly 360,000 compounds. About 2,100 (0.58%) were called active.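 How the source made its calls: active means inhibition at 20 µM, scaled to each plate's controls, above about 33% (limit read from the data); inactive means the rest.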 The full list was thinned out, with actives kept by preference.

Sequence of 26S proteasome non-ATPase regulatory subunit 14 (Homo sapiens) (O00487 whole entry, looked up): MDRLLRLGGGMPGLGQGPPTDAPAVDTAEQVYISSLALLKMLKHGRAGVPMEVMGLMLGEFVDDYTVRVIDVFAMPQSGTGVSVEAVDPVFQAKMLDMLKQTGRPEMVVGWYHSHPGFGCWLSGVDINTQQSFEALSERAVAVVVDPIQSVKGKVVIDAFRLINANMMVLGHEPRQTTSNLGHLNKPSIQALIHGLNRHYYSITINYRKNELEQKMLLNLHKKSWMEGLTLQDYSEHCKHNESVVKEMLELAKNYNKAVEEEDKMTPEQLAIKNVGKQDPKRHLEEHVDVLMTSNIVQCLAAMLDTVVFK

This assay concerns the target 26S proteasome non-ATPase regulatory subunit 14 (Homo sapiens) (UniProt O00487). The assay can be described thus: Rpn11 (PSMD14) deubiquitinase inhibitors, primary screen, biochemical, fluorescence polarization, uHTS (AID 588493). To be noted: human 26S proteasome, Ub4-pepOG fluorescence polarization; at 20 µM; active compounds read high; 20S core pre-blocked with epoxomicin. In general terms: In fluorescence polarisation assays a small probe gives low polarisation when free and higher when bound to something large.
On to `O=C(NCc1ccco1)C1CCCN(S(=O)(=O)c2ccccc2)C1` (centres undefined), for which the inhibition (usually the relative decrease from the control value, in per cent) was -4.7% (inactive).

As for `COc1ccccc1OCCn1c(SCC(N)=O)nc2ccccc21`, the inhibition is -6.3% (inactive).

On to `Cc1sc2nc(COC(=O)C(NC(=O)c3ccc(Cl)cc3Cl)C(C)C)[nH]c(=O)c2c1C` (centres undefined), for which the inhibition was 56.9% (active).

`COC1=C/C(=C/c2c(N)n3nc(CC(=O)N4CCOCC4)sc3nc2=O)C=CC1=O`: the inhibition is 46.9% (active).

For the compound `O=C(CCS(=O)(=O)c1ccc(Br)cc1)NCCc1ccc(Cl)cc1`, the inhibition was -2.9% (inactive).

For `CSc1ccc(C#N)cc1NC(=O)c1cccc(Cl)c1`, the inhibition is 7.6% (inactive).

For the compound `Fc1ccc(CNc2nc3ccccc3n3nnnc23)cc1`, the inhibition is -38.7% (inactive).

Regarding `O=C(O)C1C2C=CC(O2)C1C(=O)NCCc1cccc(Cl)c1` (centres undefined), the inhibition is 1% (inactive).

Take `CN(C)CCOC1c2ccccc2-c2ccccc21`: the inhibition is 95.3% (active).

For the compound `CCN(CC)C(=O)CSc1nc2ccccc2n1CC(=O)N1CCN(c2ccccc2OC)CC1`, the inhibition was 34.8% (active).

In the case of `Cc1ccc2c(CN3CCN(S(=O)(=O)c4ccccc4C(F)(F)F)CC3)cc(=O)oc2c1`, the inhibition was 3.9% (inactive).

`CC(=NCc1ccc2c(c1)OCO2)C1=C(O)c2ccccc2C1=O`: the inhibition is -6.8% (inactive).

Consider `COC(=O)C1=C(C)NC(=O)/C1=C/c1ccc(CNS(=O)(=O)c2ccc(C)cc2)o1`, for which the inhibition is -0.8% (inactive).

As to `O=C(O)CCCCOn1ccnc1`, the inhibition is -5.3% (inactive).

`O=[N+]([O-])c1ccccc1Nc1ccc(O)cc1`: the inhibition is 0.3% (inactive).

Turning to `CC(C)(C)c1ccc(C(=O)NCc2ccco2)cc1`, the inhibition is 0.7% (inactive).

`COc1cccc(-c2nn(-c3ccccc3)cc2/C=C(\C#N)C(=O)NCCCn2ccnc2)c1`: the inhibition is 56% (active).

With `Cc1c(NC(=O)CSc2nnc(-c3cccnc3)n2N)c(=O)n(-c2ccccc2)n1C`, the inhibition was 0% (inactive).

Turning to `O=[N+]([O-])c1cc(S(=O)(=O)Nc2cccc(Cl)c2)ccc1N=Nc1c(O)[nH]c2ccccc12`, the inhibition is -18% (inactive).

As to `COc1ccc(OC(C)C(=O)Nc2cccnc2)cc1` (centres undefined), the inhibition was -6% (inactive).

In the case of `COC(=O)Cc1csc(/N=C/c2c(O)n(-c3cccc(C(F)(F)F)c3)c(=O)c3ccccc23)n1`, the inhibition was 33.4% (inactive).

With `CC(C)=C(NC(=O)c1ccco1)C(=O)NCCc1nc2ccccc2[nH]1`, the inhibition is -7.6% (inactive).

As to `NC(=O)Cc1ccc2sc(-c3ccccc3)nc2c1`, the inhibition is 4.7% (inactive).

For the compound `N#Cc1ccc(C(=O)Nc2cccc3cccnc23)c(F)c1`, the inhibition is 102% (active).

For `O=S(=O)(c1cccc(S(=O)(=O)N2CCC(n3nnc4ccccc43)CC2)c1)N1CCCCC1`, the inhibition is 4.9% (inactive).

Consider `CCCCC(C(=O)NC(C)(C)C)N(Cc1ccccc1)C(=O)c1snc(C(N)=O)c1N` (centres undefined), for which the inhibition was -1.4% (inactive).

With `CCCc1cc(=O)[nH]c(SCC(=O)Nc2sc3c(c2C#N)CCCC3)n1`, the inhibition is 2% (inactive).

For `COc1cc(OC)cc(C(=O)NCCCn2ccnc2)c1`, the inhibition is 0.7% (inactive).

Consider `O=C(COC(=O)c1n[nH]c2ccccc12)Nc1ccccc1Br`, for which the inhibition was 0.1% (inactive).

Turning to `CC(C)c1c(C(=O)N/N=C/c2ccccc2C(=O)O)nnn1-c1nonc1N`, the inhibition was -1.4% (inactive).

Regarding `Cc1c(C=O)n(C)n(-c2ccccc2)c1=O`, the inhibition is 8.1% (inactive).

As to `Cc1ccc(S(=O)(=O)N2[C@@H](c3ccc(Br)cc3)C(C(=O)O)=C[C@H]2CC2CCCC2)cc1`, the inhibition was 14.1% (inactive).

Regarding `CCN(CC(=O)NCc1cccs1)S(=O)(=O)c1ccc(NC(C)=O)cc1`, the inhibition is -1.7% (inactive).

On to `CCOC(=O)CN(C(=O)COc1nc(C)cc(C)c1C#N)c1ccc(Cl)cc1`, for which the inhibition is 1.3% (inactive).

Turning to `O=C(CCS(=O)(=O)c1cccc2nonc12)NCCc1ccccc1Cl`, the inhibition is 179% (active).

`N#Cc1c(-c2cccs2)nc(SCC(=O)c2ccc(Br)cc2)[nH]c1=O`: the inhibition is 68.3% (active).

With `C=CCn1c(SCC(=O)NC(=O)Cc2ccccc2)nc2ccccc2c1=O`, the inhibition was 0.5% (inactive).

In the case of `Cc1cccc(OCCC(=O)Nc2cc(S(=O)(=O)N3CCCCC3)ccc2N2CCOCC2)c1`, the inhibition was 2% (inactive).

Turning to `CCC(=C/c1sc2ccc3ccccc3c2[n+]1C)/C=C1\Sc2ccc3ccccc3c2N1C`, the inhibition is 70% (active).

For `Cc1c(CCC(=O)N[C@@H](CC(C)C)C(=O)O)c(=O)oc2c(C)c3oc4c(c3cc12)CCCC4`, the inhibition is -8.5% (inactive).

Take `CCCCCCCCc1c(O)nc(-n2[nH]c(C)c(CCO)c2=O)[nH]c1=O`: the inhibition is 11.1% (inactive).

Regarding `Cc1cccc(NC(=O)CSc2nnc(CCNC(=O)OC(C)(C)C)o2)c1C`, the inhibition is -2.3% (inactive).

In the case of `Cc1cc(/C=N/Nc2ccc([N+](=O)[O-])cn2)c(C)n1-c1cccc(C(=O)O)c1`, the inhibition was 49% (active).

In the case of `O=C(CN1C(=O)CC(c2ccccc2)S(=O)(=O)c2ccccc21)NC1CCCC1` (centres undefined), the inhibition was -1.6% (inactive).

In the case of `O=C(CN1CCCC1)Nc1sc2c(c1C(=O)Nc1ccccc1)CCCC2`, the inhibition is -13.4% (inactive).

For the compound `CC(C)C(NC(=O)c1cccc(S(=O)(=O)N2CCOCC2)c1)C(=O)NCCc1ccccn1` (centres undefined), the inhibition is -2.1% (inactive).

On to `Cc1ccc(/C=N/NC(=O)CSc2nc3ccccc3o2)cc1`, for which the inhibition is 1% (inactive).

For `CCN(C(=O)COc1ccc(C(=O)c2ccccc2)cc1)c1ccccc1`, the inhibition is -0.2% (inactive).

As for `O=C(NCc1ccccc1Cl)C1CCN(S(=O)(=O)c2cccc3nonc23)CC1`, the inhibition was 4.7% (inactive).

`CC(=O)c1ccc(NC(=S)N(Cc2ccccc2)C(C)C2CC2)cc1` (centres undefined): the inhibition is 8.8% (inactive).

For the compound `C#CCNc1nc(C(C)C)nc2c1nnn2Cc1ccccc1F`, the inhibition was -3.7% (inactive).

On to `CN(C)S(=O)(=O)c1ccc(C(=O)NCC2(N3CCOCC3)CCCCC2)cc1`, for which the inhibition was 2.6% (inactive).

With `O=P(c1ccc2c(c1)OCCO2)(N1CCOCC1)N1CCOCC1`, the inhibition is 2.8% (inactive).

For `CCOc1ccc(-c2c(C)n([O-])c3c([n+]2=O)CCCC3)cc1`, the inhibition was 3% (inactive).

Consider `COCC(=O)N1CCCC(C(=O)c2ccc(C(F)(F)F)cc2)C1` (centres undefined), for which the inhibition is -0.9% (inactive).

With `COc1ccc(NC(=O)CN(C)C(=O)c2cc(C)oc2C)cc1`, the inhibition is -18.9% (inactive).

For `Cc1nc2ccccc2nc(=O)c1NNc1ccc([N+](=O)[O-])cc1`, the inhibition is 43.9% (active).

Consider `O=C(Oc1ccccc1C(=S)N1CCCCC1)c1cc([N+](=O)[O-])cc([N+](=O)[O-])c1`, for which the inhibition was 1.8% (inactive).

For the compound `CCC(C)C(CO)NC(=O)/C=C/[C@H]1O[C@@H](n2cnc3c(NC(=O)c4ccccc4)ncnc32)[C@H](O)[C@@H]1O` (some centres undefined), the inhibition was -5.5% (inactive).

As to `O=C(N/N=C/c1cccc(Br)c1)c1ccc(N2CCCC2=O)cc1`, the inhibition was 49.1% (active).

Take `COc1cc(/C=C2/SC(=S)N(Cc3ccccc3)C2=O)cc(OC)c1O`: the inhibition was 49.6% (active).

As for `O=C1NC(Nc2nc3ccccc3s2)(C(F)(F)F)C(=O)N1C1CCCCC1` (centres undefined), the inhibition was 3.6% (inactive).

In the case of `CCCCN(C(=O)c1ccc(C)o1)c1c(N)n(CCCC)c(=O)[nH]c1=O`, the inhibition was -3.8% (inactive).

On to `Cc1ccc(Cc2c(-c3ccco3)nc3ccc(Cl)cn23)cc1`, for which the inhibition was 18.2% (inactive).

As to `CCOc1ccc(-n2c(O)c(/C=N/Nc3nnc(C)c(=O)[nH]3)c3ccccc3c2=O)cc1`, the inhibition was 36.2% (active).

Consider `Cc1nc2ccc(NC(=O)C3CCCCC3)cc2s1`, for which the inhibition is -1.1% (inactive).

Take `O=C(NCc1ccco1)C1CCCN(S(=O)(=O)c2cnc[nH]2)C1` (centres undefined): the inhibition was -5.5% (inactive).

Consider `CN(C)CCn1c2c(c(SCC(=O)Nc3ccccc3C(F)(F)F)nc1=O)CCCC2`, for which the inhibition is -0.6% (inactive).

Take `COC(=O)c1c(NC(=O)CCN2CCOCC2)sc2c1CCCC2`: the inhibition is 6.6% (inactive).

For `O=C(CN1C(=O)CSc2ncccc21)N1CCOCC1`, the inhibition was -4.6% (inactive).

In the case of `CCCCCCSc1ccc([C@@H]2[C@@H]3C(=O)N(CC)C(=O)[C@@H]3[C@]3(C(=O)OC)CCCCN23)cc1OC`, the inhibition was 15.9% (inactive).

Regarding `CCCCN(C(=O)C1CCC1)c1c(N)n(Cc2ccccc2)c(=O)[nH]c1=O`, the inhibition is -10.9% (inactive).

On to `CCOc1cccc(/C=N/N2C(=O)CSC2=S)c1O`, for which the inhibition was 32.9% (inactive).

For `Cc1c(NC(=O)CSc2cccc3cccnc23)c(=O)n(-c2ccccc2)n1C`, the inhibition was 48.6% (active).

For the compound `CC(C)S(=O)(=O)c1csc(NC(=O)Nc2ccc(Cl)cc2)c1Cl`, the inhibition was 1.6% (inactive).

As to `Cc1ccc(NC(=O)NNC(=O)c2sccc2-n2cccc2)cc1`, the inhibition was -1.9% (inactive).

In the case of `Cc1ccc(S(=O)(=O)N2C[C@H]3C(=O)C[C@@H](c4cccc5ccccc45)N(S(=O)(=O)c4ccc(C)cc4)[C@H]3C[C@H]2c2ccc(Cl)cc2)cc1`, the inhibition is -1.4% (inactive).

As for `O=C(COC(=O)c1cc(=O)[nH]c2ccccc12)Nc1nc(-c2cccc(Br)c2)cs1`, the inhibition was 1.7% (inactive).

Regarding `CCOc1ccc2nc(C(=O)N3CCCC(C)C3)sc2c1` (centres undefined), the inhibition is -2.7% (inactive).

For `CCC/C=C(\CCC)C(NC(=O)Cc1ccccc1)c1ccc(C(=O)OC)cc1` (centres undefined), the inhibition was 40.7% (active).

For the compound `COCCNC(=S)N/N=C/c1c(C)[nH]c2ccccc12`, the inhibition is 17% (inactive).

On to `Cc1ccc(S(=O)(=O)N2CCCC2C(=O)OCc2nc3sc(C)c(C)c3c(=O)[nH]2)cc1` (centres undefined), for which the inhibition was -0.8% (inactive).

As for `COc1ccc2cc(C(=O)C3CCCN(C(=O)c4sc(C)nc4C)C3)ccc2c1` (centres undefined), the inhibition is 5.8% (inactive).

As for `O=c1cc(CN2CCCCCCC2)c2c(ccc3ccccc32)o1`, the inhibition is 6.4% (inactive).

As for `CCOC(=O)c1ccc(-n2c(CCC(=O)O)ccc2-c2ccccc2)cc1`, the inhibition is 1.9% (inactive).

For `COC(=O)CCSc1cc([N+](=O)[O-])cc2c1c(C1OCCS1)nn2-c1ccccc1` (centres undefined), the inhibition is 14% (inactive).

Consider `O=C(Nc1cc(Br)ccc1F)c1nc[nH]c1C(=O)NCc1ccccc1`, for which the inhibition was -6.2% (inactive).

In the case of `Cc1ccc(S(=O)(=O)N[C@@H](Cc2ccccc2)C(=O)N2CCC(C(=O)N[C@H](C(=O)O)C(C)O)CC2)cc1` (some centres undefined), the inhibition is -7.8% (inactive).

As to `CCOc1ccc(NC(=O)c2ccc(NC(=O)COC(=O)c3ccc(NC(=O)CC#N)cc3)cc2)cc1`, the inhibition is 128% (active).

In the case of `COc1cccc(NC(=O)CC(c2ccc(OC(C)C)cc2)c2ccccc2OC)c1` (centres undefined), the inhibition was -1.6% (inactive).

Take `COc1ccc(C2N=C(N)N=C(N)N2c2ccccc2)cc1OC` (centres undefined): the inhibition was 6% (inactive).

On to `CCCNC(=O)CCn1nc(-c2ccccc2)c2ccccc2c1=O`, for which the inhibition was -1.2% (inactive).

For `CC(C)(C)NC(=O)CSC(=Nc1ccccc1F)NC#N`, the inhibition is 45.6% (active).

In the case of `CSC1=N/C(=C\C=C\c2cccs2)C(=O)S1`, the inhibition is 41.3% (active).

The values are drawn from PubChem BioAssay AID588493 (Sanford-Burnham Center for Chemical Genomics, 2011).
